Results taken from PubChem BioAssay (NCI).
About 79,000 compounds went through this panel and 15% of them were active in at least one assay; those are over-represented in the sample as a whole. A number with no mark means an inactive call. Active and inactive are the calls of the source. No stated cut-off is given here; in the data, active means growth inhibition above about 70%; inactive means the rest.

Assay: NCI Yeast Anticancer Drug Screen. Data for the rad14 strain (AID 159);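 further: 0% = growth of vehicle-treated control cultures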
Details: S. cerevisiae rad14 strain growth inhibition, hits give high values
Experimental: Growth inhibition of yeast strains with defined genetic alterations is measured as a screen for potential anti-cancer activity. Selected strains with alterations in DNA damage repair or cell cycle control were exposed to compounds and growth inhibition was measured relative to vehicle treated controls. The strain used in this assay is rad14

SMILES	growth inhibition (at 1.2 µM)	growth inhibition (at 3.7 µM)	growth inhibition (at 11.0 µM)	growth inhibition (at 33.0 µM)	growth inhibition (at 100.0 µM)
COc1ccc2nc3cccc([N+](=O)[O-])c3c(NCCN(CCO)CCO)c2c1	84% (active)	96% (active)	98% (active)	98% (active)	98% (active)
OC1CSCCCSCCSCCCSC1	-35%	-37%	-28%	-36%	-47%
Nc1ncncc1C(C1=C(O)COC1=O)C1=C(O)COC1=O	-2%	-4%	-2%	-5%	-2%
Nc1ccn(C2OC(CO)C3[O][Sn]([c]4ccccc4)([c]4ccccc4)[O]C32)c(=O)n1 (stereo not given)	1%	1%	3%	22%	78% (active)
Cn1c(N)nc(-c2ccc(Cl)cc2)c1SSc1c(-c2ccc(Cl)cc2)nc(N)n1C	-1%	-1%	10%	53%	97% (active)
Cc1ccc(C2C(Cl)C(=O)N2n2cnc3ccccc3c2=O)cc1 (stereo not given)	-15%	-19%	-9%	-12%	-4%
Cc1ccc2[nH]c3c(C)c4cc[n+](C)cc4c(C)c3c2c1	16%	6%	-8%	41%	90% (active)
CC(=O)Oc1ccc2c(c1)Cc1cc(N=C3C=CC(=O)O3)ccc1-2	16%	42%	99% (active)	99% (active)	95% (active)
